Data published in PubChem BioAssay (NCI).
Compounds without any hit were thinned out: in the full panel of roughly 83,000, 20% have a hit.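 Treatment: one concentration, 48 hours, 96-well format. Scoring: percent growth, with anything below 10 considered active.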 Values without a mark were called inactive. The source made the active and inactive calls.

test system: NCI-H226 lung; test: NCI-60 one-dose screen, 48 h (100 = growth as untreated, 0 = no growth, -100 = all killed); settings: 10 µM unless noted

Compound | growth
CCS(=O)(=O)N[C@@H]1O[C@H](COC(C)=O)C(OC(C)=O)[C@H](OC(C)=O)C1OC(C)=O (some centres undefined) | 109%
CCC(C)(C)c1ccc(OCCCCCCN2CCN(c3ccc(C)c(Cl)c3)CC2)cc1 | 73.7%
Cc1ncc(C(=O)Nc2ccc(CN3CCN(C)CC3)c(C(F)(F)F)c2)cc1C#Cc1c(N)ncc2ccccc12 | -79.1% (active)
COc1ccc2cnc(N)c(C#Cc3cc(C(=O)Nc4ccc(CN5CCN(C)CC5)c(C(F)(F)F)c4)cnc3C)c2c1 | 26.8%
COc1ccc(-c2nc(SCC(C)C)nc(Nc3ccc(C(=O)O)cc3)c2C#N)cc1 | 87.7%
CCCCCCCCCCCCCCCCC(=O)O.CCCCCCCCCCCCCCCCCC(=O)O.CCCCCCCCCCCCCCCCCC(=O)O.CCCCCCCCCCCCCCCCCC(=O)O.CCCCCCCCCCCCCCCCCC(=O)O.CO[CH-]OC12COC1CC(O)C1(C)C(O)C(OC(C)O)C3=C(C)C(OC(=O)C(O)C([NH-])c4ccccc4)CC(O)(C(OC(=O)c4ccccc4)C21)C3(C)C.[Cu+].[Zn].[Zn].[Zn].[Zn].[Zn] (centres undefined) | 73.2%
O=C1c2cc([N+](=O)[O-])ccc2-c2cc(Cl)c(NC(=O)C(F)(F)F)cc21 | 101%
CCCNC(=O)Oc1ccc(/C(=C(/C)Cc2ccc(OC)cc2)c2ccc(OCCN3CCCCC3)cc2)cc1 | 95.1%
CC(=O)CCS(=O)c1ccccc1 (centres undefined) | 107%
N#CC1=C(N2CCOCC2)NC2c3ccccc3Sc3ccccc3N2C1=N (centres undefined) | 94.5%
CC(C)(C)OC(=O)N1C/C(=C\c2ccccc2)C(=O)/C(=C/c2ccccc2)C1 | 81.6%
N#Cc1ccc(NC2c3ccccc3CC2O)cc1 (centres undefined) | 102%
CC([C@H]1CCC2C3CCC4C[C@@H](N)CC[C@]4(C)C3CC[C@@]21C)N(C)C (some centres undefined) | 112%
CCN(CC)c1ccc2nc3ccc(N=Nc4ccc(O)cc4)cc3[n+](-c3ccccc3)c2c1 | 98.1%
CC(C)CSc1nc(-c2ccc(F)cc2)c(C#N)c(N2CCCCC2)n1 | 90.5%
Cc1ccc(C(=O)Nc2ccc(CN3CCN(C)CC3)c(C(F)(F)F)c2)cc1C#Cc1cnc(N)c2ccc(C#N)cc12 | 54.4%
CCCCCN1CCN(C(CC(=O)c2ccccc2)C(=O)c2ccccc2)CC1 (centres undefined) | 103%
COc1ccc2cc(C(C)C(=O)Nc3ccc(S(=O)(=O)Nc4cc(C)on4)cc3)ccc2c1 (centres undefined) | 106%
CN1CCN(Cc2ccc(NC(=O)c3ccc(C#Cc4c(N)ncc5ccc(F)cc45)cc3)cc2C(F)(F)F)CC1 | 55.1%
CSC1=Nc2c(c(C)c(-c3ccccc3)n2CCCCl)C2=NC(=O)CN12 | 79.3%
Cc1ncc(C(=O)Nc2ccc(CN3CCN(C)CC3)c(C(F)(F)F)c2)cc1C#Cc1cnc(NC2CC2)c2ncccc12 | 39.7%
Oc1ccc([S+](c2ccc(O)cc2)c2ccc(O)cc2)cc1 | 88.3%
Oc1ccc2ccccc2c1/C=N\Nc1ccccn1 | 9.04% (active)
CCCNC(=O)Oc1ccc(/C(=C(/CC)Cc2ccccc2)c2ccc(OCCN(CC)CC)cc2)cc1 | 87.3%
